Results filed as inconclusive are left out. The source made the active and inactive calls. Unless noted, the call rests on the fitted dose curve; in most records, active means well fitted curve in the direction sought with a large enough effect in the repeat runs; inconclusive means weak or mixed curves; inactive means no such curve, though single readings can be large; an effect the other way counts as inactive or inconclusive.
Columns and labels:
[1] = qHTS assay to identify small molecule antagonists of the estrogen related receptor (ERR) signaling pathway - cell viability counter screen (AID 1224818); further: series mostly up to about 46 µM
How it was run: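 ERR cells, 2,000 per well, compound added after 6 h and incubated 17.5 h at 37 C. Viability read by CellTiter-Fluor fluorescence after a further 30 min at 37 C.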

[2] = qHTS assay to identify small molecule antagonists of the estrogen related receptor (ERR) signaling pathway (AID 1224819;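 further: luminescence from an ERR-driven luciferase reporter measured with One-Glo reagent; series mostly up to about 46 µM; nearly all actives have a fitted effect of over 50% in size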)
How it was run: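 ERR reporter cell line (NTP) plated at 2,000 cells/well, settled 6 h at 37C/5% CO2, then exposed to LOPAC compounds for 18 h at 37C. One-Glo luciferase luminescence read after 30 min at room temperature.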

[3] = qHTS assay to identify small molecule agonists of the estrogen related receptor (ERR) signaling pathway (AID 1224820)
How it was run: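 Quantitative HTS of the LOPAC library used NTP ERR reporter cells treated 18 h at 37 C. Signal is luminescence after One-Glo addition and a 30 min room-temperature incubation.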

[4] = test system: estrogen-related receptor alpha (ERRalpha) with PGC-1alpha coactivator, human; experiment: qHTS assay to identify small molecule antagonists of the estrogen related receptor signaling pathway with the pleiotropic PPARgamma coactivator (PGC) (AID 1224821; calls by dose curve;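 further: series mostly up to about 46 µM; lower luminescence signal means antagonism of PGC/ERR signalling; nearly all actives have a fitted effect of over 50% in size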)
How it was run: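 Quantitative HTS for antagonism: PGC/ERR cells received compounds after 6 h attachment and were incubated 18 h at 37 C, with luminescence (One-Glo) as the endpoint.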

[5] = qHTS assay to identify small molecule antagonists of the estrogen related receptor signaling pathway with the pleiotropic PPARgamma coactivator (PGC) cell viability counter screen (AID 1224822; further: series mostly up to about 46 µM)
How it was run: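 PGC/ERR cells rested 6 h, then compound-treated 17.5 h at 37 C. CellTiter-Fluor added for 30 min at 37 C, viability measured by fluorescence intensity.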

[6] = qHTS assay to identify small molecule agonists of the estrogen related receptor signaling pathway with the pleiotropic PPARgamma coactivator (PGC) (AID 1224823)
How it was run: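 Cell-based luciferase assay in the NTP-supplied PGC/ERR line, 2,000 cells/well; 18 h compound exposure at 37 C, luminescence after One-Glo.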

Measured: Potency

CC(C)(O)[C@@H]1[C@H]2OC(=O)[C@@H]1[C@]1(O)C[C@H]3O[C@]34C(=O)O[C@H]2[C@]14C (tested in a mixture with another compound)
inactive: all assays above

N[C@@]1(C(=O)O)CC[C@@H](C(=O)O)C1
inactive: all assays above

Reference: PubChem BioAssay (Tox21)
